Source: the supplement of paper PMC6555819

Legend:
Assay in all cases: PBM binding z-score (relative to random genomic background probes); higher = stronger binding; sequences stand for … in GC…GCGATTGACAGCGTAGAATGAAGG
[1] = tested on: FXR:RXRa (NR concentration 270 nM, RXRa partner concentration 90 nM)
Procedure, shortened: (§1)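 Custom Agilent 4×180K protein-binding microarrays carried double-stranded probes, each with a 34-nt variable region. These regions held direct-repeat seeds, single-nucleotide variants, half-site ablations and random human genomic background sequences. Ligand-free nuclear receptor dimers were incubated on the arrays for 1 h, antibodies against each partner (one per run) detected binding, and scanned fluorescence was regression-normalized. Binding z-scores take the random background probes as reference.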

[2] = tested on: LXRa:RXRa (NR concentration 270 nM, RXRa partner concentration 90 nM)
Procedure, shortened: as §1

[3] = tested on: LXRa homodimer (NR concentration 270 nM)
Procedure, shortened: as §1

[4] = tested on: LXRb:RXRa (NR concentration 270 nM, RXRa partner concentration 90 nM)
Procedure, shortened: as §1

[5] = tested on: LXRb homodimer (NR concentration 270 nM)
Procedure, shortened: as §1

[6] = tested on: PPARa:RXRa (NR concentration 270 nM, RXRa partner concentration 90 nM)
Procedure, shortened: as §1

[7] = tested on: PPARg:RXRa (NR concentration 180 nM, RXRa partner concentration 90 nM)
Procedure, shortened: as §1

[8] = tested on: PPARg:RXRa 270nM:90nM, anti-RXR (NR concentration 270 nM, RXRa partner concentration 90 nM)
Procedure, shortened: as §1

[9] = tested on: PPARg:RXRa 30nM:10nM, anti-RXR (NR concentration 30 nM, RXRa partner concentration 10 nM)
Procedure, shortened: as §1

[10] = tested on: PPARg:RXRa 90nM:30nM, anti-RXR (NR concentration 90 nM, RXRa partner concentration 30 nM)
Procedure, shortened: as §1

| Sequence | PBM binding z-score [1] | PBM binding z-score [2] | PBM binding z-score [3] | PBM binding z-score [4] | PBM binding z-score [5] | PBM binding z-score [6] | PBM binding z-score [7] | PBM binding z-score [8] | PBM binding z-score [9] | PBM binding z-score [10] |
| --- | --- | --- | --- | --- | --- | --- | --- | --- | --- | --- |
| ATCGAAAGGTCGAGATGAGTATAGAGAAAGGGAA | 3.74 | 3.2 | 0.146 | 2.54 | 0.748 | 4.2 | 2.56 | 2.97 | 0.989 | 2 |
| CGTCCAAGGTCAGCAGATCAGTGAAAGCGACGTG | 5.09 | 3.1 | -0.179 | 2.21 | -0.172 | 3.95 | 2.5 | 2.9 | 0.511 | 1.51 |
| CGTCCACGGTCAATGCTAGGTCAGTGAAAGCATT | 0.638 | 1.1 | 0.946 | 0.337 | -0.956 | 0.778 | -0.0965 | 0.186 | -0.646 | -0.669 |
| CTCGAAAAGTCGGTTGAGGTGAGTATACGGATAA | 0.673 | 0.0454 | -0.319 | -4.02e-05 | -0.053 | 0.458 | -0.07 | -0.172 | 0.085 | -0.0769 |
| TCGAGTAGGTTATTCGGGGCATTCAGCCAACATA | 1.16 | 1.05 | 0.0577 | 1.51 | -0.7 | 1.69 | 0.35 | 1.19 | 1.13 | 1.07 |
| AATACAGCGTCACTAGGCCAGAGTAGGTACGAAT | -0.287 | -0.499 | -0.588 | -0.808 | -0.279 | 0.0154 | 0.87 | 0.513 | 0.103 | 0.0712 |
| TTACCAAGGTGAAAGGTCCTTGATGCACGCCTTG | 1.03 | 1.02 | -0.388 | 1.06 | -1.03 | 3.88 | 5.66 | 6.39 | 4.88 | 6.09 |
| TAGCCTAGGTCATGCGTGCCAGTATAGTGTCGGC | 4.03 | 3.31 | 0.471 | 1.75 | -0.0531 | 3.69 | 2.33 | 2.39 | 0.347 | 1.23 |
| CCTGATAGGTCAATGGTCAGCTAAAGCAGCTCGC | 5.01 | 3.98 | 0.776 | 2.92 | 0.415 | 4.48 | 4.56 | 4.96 | 2.53 | 4.35 |
| ACAGACAGGTGATGAAGGAAACTCAGGCTATCAT | 0.101 | -0.0621 | -0.0645 | -0.383 | -0.211 | 0.0161 | 0.66 | -0.12 | 0.224 | -0.159 |
| GCTAGCAGGCTATTTGGGTCACTCAATGACGGGC | 0.127 | 0.137 | -0.259 | 0.255 | -0.646 | 2.16 | 1.11 | 1.36 | -0.338 | 0.706 |
| TAGCCTAGGTCATGCGGGCTAGTATAGTGTCGGC | 3.65 | 2.96 | 0.103 | 1.54 | -0.594 | 3.43 | 2.07 | 2.14 | 0.00724 | 0.957 |
| GCTTGTAGATCAAGGTAAAGAAAGACTAAGCTAA | -0.136 | -0.278 | -0.768 | -0.413 | -0.986 | -0.222 | 0.0186 | 0.28 | -0.318 | -0.167 |
| CAAACTAGGTCACAGAGGTAAAAGTCCGTGCGTA | 4.42 | 3.37 | 0.644 | 2.58 | 0.501 | 5.38 | 9.21 | 7.63 | 5.5 | 7.27 |
| ATCTCTAGCTAAAGATAGTTCAGTGAATGCAAAT | -0.338 | -0.141 | 0.164 | 0.199 | 0.452 | 0.345 | 0.318 | -0.271 | -0.0381 | -0.201 |
| CCTCGGAGGACAGAAGCTCAGAGCTGTCCGCTTT | -0.605 | -0.517 | -0.873 | -1.16 | -0.889 | -1.83 | -0.876 | -1.61 | -1.52 | -1.69 |
| ATAGACAGGTGATGAAGGTAACTCAGGCTATCAT | -0.202 | -0.185 | -0.277 | -0.324 | 0.162 | -0.103 | 0.6 | 0.152 | 0.156 | -0.14 |
| ATCTCCAGGTAACAAGTTCAGTGAAAGAGAGGAC | 1.08 | 1.37 | 0.906 | 0.805 | 1.22 | 0.983 | 0.944 | 1.21 | 0.66 | 0.891 |
| ATCTCTAGGTAAAAGTTAAGTGAATCCCGAGGAT | 0.172 | 0.0131 | -0.136 | -0.0735 | 0.69 | 1.58 | 3.42 | 4.91 | 2.79 | 4.71 |
| GCAGACAGGAGAAACGCAGGTAACTCAGGGTGGC | -0.504 | -0.393 | -0.471 | -0.777 | -1.34 | -0.523 | 0.376 | -0.659 | -0.781 | -0.611 |
| CGTCCAAGGTCAAAGGTCAGTGAAGAGATGACGG | 8.56 | 7.07 | 3.31 | 6.61 | 1.67 | 7.33 | 10.8 | 8.93 | 8.26 | 9.54 |
| CGTCCAAGGTCAGCAGGTCTGTGAAAGCGACGTG | 5.03 | 3.02 | -0.272 | 2.06 | -0.284 | 4.16 | 2.65 | 3.06 | 0.0215 | 1.57 |
| CCTATTAGTTGACCATACGGGCAACCGAAGCTCG | 0.382 | 0.294 | 0.419 | 0.323 | 0.519 | -0.224 | 0.305 | -0.0431 | -0.298 | -0.186 |
| CCGACTGGGGCAAAGGTTAACATACTCAGTACGA | 2.41 | 2.19 | 0.28 | 2.96 | -0.551 | 6.17 | 11.3 | 9.21 | 9.81 | 10.1 |
| GCGACTGGGGCATCAACAGGTTACCATAACTTAA | -0.21 | 0.22 | -0.147 | 1.42 | -0.367 | 1.48 | 1.15 | 0.92 | -0.0267 | 0.231 |
